# Data published in PubChem BioAssay.
# “And” between values parts separate entries of the source, which are not always exact repeats. Equal values may be shown once. For some of these results: Potency and affinity values are given separately. The source made the active and inactive calls.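 How the source made its calls, unless noted: active means thallium flux through the channel raised or lowered by more than 3 SD from vehicle-only wells, actives on both sides; inactive means the rest.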
# Experiments:
# [1] = polyglutamine-triggered caspase-3 activation inhibitors, cell-based (AID 1583); settings: polyglutamine-induced caspase-3 activation, cell assay; stronger effect = higher value;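 tested at 10 µM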
# [2] = suppressors of polyQ aggregation in yeast, 75Q-TubU reporter (AID 1593); settings: Yeast 75Q polyglutamine aggregation reporter
# [3] = rescue of polyQ-huntingtin neuronal dysfunction in worms, whole organism, C. elegans mechanosensory neurons, N-terminal huntingtin (AID 1599); settings: touch response, stronger effect = higher value
# [4] = inhibitors of mitochondrial cytochrome c release, biochemical, purified mitochondria (AID 1603); settings: stronger effect = lower value;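 further: mouse liver mitochondria challenged with calcium chloride; signal normalized to the plate average as 100%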
# [5] = inhibitors of polyQ protein aggregation (AID 1604); settings: polyglutamine-induced protein aggregation inhibition assay; stronger effect = higher value; tested at 2.5 µM
# [6] = enhancers of glutamate uptake in motor neurons, MN-1 cell line (AID 1612); settings: MN-1 motor neuron cells, stronger effect = higher value;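 further: tested at 1 µM final; 0% = mean of DMSO vehicle wells on each plate; positive means more glutamate uptake than control and negative means less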
# [7] = suppressors of polyglutamine aggregation in yeast, 75Q-TubH (AID 1616); settings: S. cerevisiae 75Q-TubH polyglutamine aggregation suppression; stronger effect = higher value
# [8] = LFS_MB_P medulloblastoma growth inhibition, cell-based, chromothripsis tumors, cisplatin or BGB combos (AID 1671449; in the data active means inhibition above about 80%;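 further: cells exposed for 96 hours; 0% = vehicle DMSO and 100% = killing by high DMSO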); settings: LFS_MB_P medulloblastoma cells
# [9] = tested on: F380Y/beta4; experiment: modulators of BK channel variants, profiling panel, selectivity assay, cell-based, U2OS BacMam, thallium flux, beta subunits (AID 1259406); settings: at 30 µM;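 further: initial slope of Thallos dye fluorescence rise after thallium is added; log ratio against the mean of 0.3% DMSO vehicle wells on the same plate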
# [10] = molecular target: Calcium-activated potassium channel subunit alpha-1 (Homo sapiens) + Leucine-rich repeat-containing protein 26 (Homo sapiens) (UniProt Q12791+Q2I0M4); experiment: as above; settings: F380Y/Slo1WT/gamma1, at 30 µM
# Sequence of Calcium-activated potassium channel subunit alpha-1 (Homo sapiens) + Leucine-rich repeat-containing protein 26 (Homo sapiens) (Q2I0M4 whole entry, looked up, one chain of several): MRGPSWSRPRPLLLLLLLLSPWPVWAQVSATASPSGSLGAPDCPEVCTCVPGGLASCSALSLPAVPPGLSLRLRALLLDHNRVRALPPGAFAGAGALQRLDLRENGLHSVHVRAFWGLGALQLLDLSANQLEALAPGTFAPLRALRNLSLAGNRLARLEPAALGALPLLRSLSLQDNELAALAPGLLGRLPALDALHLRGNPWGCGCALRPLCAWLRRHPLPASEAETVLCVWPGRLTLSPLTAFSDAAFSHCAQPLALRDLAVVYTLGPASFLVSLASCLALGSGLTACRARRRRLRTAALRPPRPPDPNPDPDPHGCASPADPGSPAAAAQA
# [11] = tested on: R275C; experiment: as above; settings: at 30 µM
# [12] = tested on: R275C/beta1; experiment: as above; settings: at 30 µM
# [13] = tested on: R275C/beta2Delta; experiment: as above; settings: at 30 µM
# [14] = tested on: R275C/beta4; experiment: as above; settings: at 30 µM
# [15] = tested on: R275C/Slo1WT/beta2; experiment: as above; settings: at 30 µM
# [16] = Cy5 fluorescence interference with SSB-bound oligo, artefact control for HCV NS3 helicase inhibitor project, biochemical, NIH Clinical Collection, E. coli SSB (AID 743268; call rule not given here)
# [17] = tested on: Hepatitis C virus NS3 helicase; experiment: HCV NS3 helicase inhibitors, primary screen, biochemical, fluorescence polarization, NIH Clinical Collection (AID 743270; call rule not given here); settings: NS3 helicase binding to Cy5-dT15 DNA, stronger effect = higher value, concentration not given here
# [18] = molecular target: Single-stranded DNA-binding protein (Escherichia coli (strain K12)) (UniProt P0AGE0); experiment: E. coli SSB displacement from DNA, counter-screen for HCV NS3 helicase inhibitor project, biochemical, fluorescence polarization, NIH Clinical Collection (AID 743271; in the data active means inhibition above about 28%); settings: stronger effect = higher value, concentration not given here
# [19] = fluorescence interference in NS3h assay format, artefact control for HCV NS3 helicase inhibitor project, biochemical, NIH Clinical Collection (AID 743272; call rule not given here;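 further: HCV NS3 helicase with a Cy5 labelled single stranded DNA probe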); settings: fluorescence interference counterscreen, stronger effect = lower value
# [20] = viability rescue of complex I mutant cybrids, primary screen, cell-based, galactose medium, ATP luminescence (AID 1645843;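 active means z-score of at least 1.8 in each of two replicates, scored against plate mean and spread of sample wells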;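 further: positive z means more ATP and so rescue of galactose-driven cybrid death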); settings: complex I mutant cybrid cells, 72 h, stronger effect = higher value
compound,measurement,setting,value
Nc1nc2c(ncn2COCCO)c(=O)[nH]1,inhibition,[1],6.39%
same,score,[2],1.1
same,rescue above control,[3],0.24
same,cytochrome c release ratio,[4],1.05
same,inhibition of aggregation,[5],51.5%
same,glutamate uptake change,[6],13.5%
same,aggregation suppression score,[7],1.27
same,inhibition,"[8]; at 0.5 µM, stronger effect = higher value",-27.5% (inactive) and -23.8% (inactive)
same,inhibition,"[8]; measured here: combination with BGB IC20, at 0.005 µM",-0.211% and -20%
same,inhibition,"[8]; measured here: combination with BGB IC40, at 0.005 µM",-37.2% and -37.3%
same,inhibition,"[8]; measured here: combination with BGB IC40, at 0.05 µM",-22.3% and -50.5%
same,inhibition,"[8]; measured here: combination with cisplatin, at 0.5 µM, stronger effect = higher value",-35.1% and -39.9%
same,inhibition,"[8]; measured here: combination with cisplatin, at 5 µM, stronger effect = higher value",-19.1% and -38.4%
same,log fold change Tl+ flux,[9],-0.0606 (inactive)
same,log fold change Tl+ flux,[10],-0.0276 (inactive)
same,log fold change Tl+ flux,[11],-0.024 (inactive)
same,log fold change Tl+ flux,[12],-0.0244 (inactive)
same,log fold change Tl+ flux,[13],-0.00892 (inactive)
same,log fold change Tl+ flux,[14],0.0324 (inactive)
same,log fold change Tl+ flux,[15],0.0456 (inactive)
CN1C(C(=O)Nc2ccccn2)=C(O)c2ccccc2S1(=O)=O,inhibition,[1],-2.37%
same,score,[2],0.27
same,rescue above control,[3],9.46
same,cytochrome c release ratio,[4],1.16
same,inhibition of aggregation,[5],83.1%
same,glutamate uptake change,[6],-13.7%
same,aggregation suppression score,[7],0.134
same,fluorescence ratio,[16],1.01 (inactive)
same,inhibition,[17],1.98% (inactive)
same,inhibition,[18],1.44% (inactive)
same,fluorescence ratio,[19],0.98 (inactive)
same,log fold change Tl+ flux,[9],-0.0159 (inactive)
same,log fold change Tl+ flux,[10],0.00877 (inactive)
same,log fold change Tl+ flux,[11],0.0414 (inactive)
same,log fold change Tl+ flux,[12],0.0251 (inactive)
same,log fold change Tl+ flux,[13],-0.00889 (inactive)
same,log fold change Tl+ flux,[14],0.00622 (inactive)
same,log fold change Tl+ flux,[15],-0.000416 (inactive)
N=C(N)c1ccc(OCCCCCOc2ccc(C(=N)N)cc2)cc1,inhibition,[1],-13.3%
same,score,[2],0.69
same,rescue above control,[3],0
same,cytochrome c release ratio,[4],2.1
same,inhibition of aggregation,[5],62.8%
same,glutamate uptake change,[6],6.93%
same,aggregation suppression score,[7],0.265
same,z-score,[20],-0.685 (inactive)
CN(C)CCCN1c2ccccc2CCc2ccc(Cl)cc21,inhibition,[1],-18.9%
same,score,[2],0.98
same,cytochrome c release ratio,[4],1.15
same,inhibition of aggregation,[5],66.7%
same,glutamate uptake change,[6],6.78%
same,aggregation suppression score,[7],0.939
same,fluorescence ratio,[16],1 (inactive)
same,inhibition,[17],-3.18% (inactive)
same,inhibition,[18],0.29% (inactive)
same,fluorescence ratio,[19],1 (inactive)
same,z-score,[20],-1.52 (inactive) and -1.25 (inactive) and -0.78 (inactive)
same,log fold change Tl+ flux,[9],0.151 (active)
same,log fold change Tl+ flux,[10],-0.0105 (inactive)
same,log fold change Tl+ flux,[11],0.0284 (inactive)
same,log fold change Tl+ flux,[12],0.00748 (inactive)
same,log fold change Tl+ flux,[13],-0.0594 (inactive)
same,log fold change Tl+ flux,[14],0.278 (active)
same,log fold change Tl+ flux,[15],-0.0809 (inactive)
CCCCCN=C(N)N/N=C/c1c[nH]c2ccc(OC)cc12,fluorescence ratio,[16],0.7 (active)
same,inhibition,[17],8.32% (inactive)
same,inhibition,[18],7.6% (inactive)
same,fluorescence ratio,[19],0.88 (inactive)
CC[C@H]1CN2CCc3cc(OC)c(OC)cc3[C@@H]2C[C@@H]1C[C@H]1NCCc2cc(OC)c(OC)cc21,z-score,[20],-0.955 (inactive)
CC[C@H](C)C(=O)O[C@H]1C[C@@H](C)C=C2C=C[C@H](C)[C@H](CC[C@@H]3C[C@@H](O)CC(=O)O3)[C@H]21,inhibition,[1],-14.6%
same,score,[2],-1.08
same,rescue above control,[3],-2.24
same,cytochrome c release ratio,[4],0.75
same,inhibition of aggregation,[5],26.5%
same,glutamate uptake change,[6],-19%
same,aggregation suppression score,[7],0.603
same,fluorescence ratio,[16],1.1 (inactive)
same,inhibition,[17],3.18% (inactive)
same,inhibition,[18],3.34% (inactive)
same,fluorescence ratio,[19],0.96 (inactive)
same,z-score,[20],-0.3 (inactive) and -0.62 (inactive) and -0.095 (inactive)
same,log fold change Tl+ flux,[9],-0.0805 (inactive)
same,log fold change Tl+ flux,[10],0.025 (inactive)
same,log fold change Tl+ flux,[11],-0.0727 (inactive)
same,log fold change Tl+ flux,[12],0.0657 (inactive)
same,log fold change Tl+ flux,[13],0.0172 (inactive)
same,log fold change Tl+ flux,[14],0.0477 (inactive)
same,log fold change Tl+ flux,[15],-0.0508 (inactive)
